# Source: PubChem BioAssay
# Records with an inconclusive call do not appear. The source made the active and inactive calls.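 Rule for the calls, unless noted: active = differentiation response of at least 50%, scaled between solvent and reference control, from cells with both markers; inactive = the rest.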
# How the values were obtained:
# [1] = yeast TOR pathway RPL19A-GFP modulators, primary screen, cell-based, S. cerevisiae, multiplex flow cytometry (AID 1862; in the data active = percent of DMSO control GFP below about 86%;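 note: lower values mimic rapamycin by blocking the RPL19A rise seen in DMSO cells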); details: S. cerevisiae RPL19A-GFP strain, flow cytometry fluorescence, 3 h; at 10 µM; stronger effect = lower value
# [2] = modulators of MEP2-GFP levels in yeast, primary screen, S. cerevisiae, multiplex flow cytometry (AID 1867;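 active = GFP response, as percent of the DMSO control, above the screen-wide mean plus 3 SD, about 139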;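 note: median GFP channel fluorescence of barcode-gated MEP2-GFP cells measured by flow cytometry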); details: S. cerevisiae MEP2-GFP strain, 3 h, at 10 µM, stronger effect = higher value, 100% means same as DMSO wells
# [3] = modulators of CIT2-GFP expression in yeast, primary screen, S. cerevisiae, GFP fusion, multiplex flow cytometry (AID 1870;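 active = percent response above a set limit, the screen-wide mean plus 3 SD, cut at about 130% in these data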;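 note: barcoded CIT2-GFP strain pooled with four other GFP strains with rapamycin as positive control; median GFP fluorescence per well over plate mean of DMSO wells so 100% = DMSO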); details: 3 h, at 10 µM, stronger effect = higher value
# [4] = modulators of LAP4-GFP expression in yeast, primary screen, S. cerevisiae, multiplex flow cytometry (AID 1873;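 active = GFP signal, as percent of the solvent control, above the screen mean plus 3 SD, about 149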); details: 3 h, at 10 µM, stronger effect = higher value
# [5] = modulators of AGP1-GFP expression in yeast TOR pathway, primary screen, cell-based, multiplex flow cytometry, S. cerevisiae (AID 1887;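 active = GFP signal above the screen-wide mean plus 3 SD, that is over about 124.5% of the solvent control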;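 note: AGP1-GFP fusion strain of S. cerevisiae within a five-strain barcoded multiplex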); details: 3 h, at 10 µM, stronger effect = higher value
# [6] = inhibitors of CD8+ T cell-vesicle binding, pilot screen, LFA-1/ICAM-1 modulator project, MLPCN validation set, flow cytometry (AID 2523;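 active = response below a set limit, under 55% cells CD8-positive and vesicle-bound, and CD8 cells' 90th-percentile brightness under 279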;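 for vesicle binding response: mean PE anti-B7-1 fluorescence of CD8+ cells relative to row control; 100% = QL9-loaded vesicles with DMSO vehicle in the same plate row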); details: 2C mouse CD8+ T cells, at 7 µM, stronger effect = lower value; double positive events: measured here: CD8+/vesicle+ event percentage
# [7] = biological target: Integrin beta-1 (Homo sapiens) + Integrin alpha-4 (Homo sapiens) (UniProt P13612+P05556); test: inhibition of HUTS-21 binding to VLA-4, pilot screen, VLA-4 allosteric modulator project, U937 cells, HUTS-21 mAb, flow cytometry, validation set (AID 2674;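 active = inhibition above 50%, about 3 SD of the validation set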;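 note: antibody binding induced by the VLA-4 ligand LDV present at three times its Kd; 0% = LDV ligand with antibody and no compound and 100% = antibody without LDV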); details: HUTS-21 LIBS mAb binding, at 6.7 µM, stronger effect = higher value, binding induced by LDV ligand
# Sequence of Integrin beta-1 (Homo sapiens) + Integrin alpha-4 (Homo sapiens) (P05556 whole entry, looked up): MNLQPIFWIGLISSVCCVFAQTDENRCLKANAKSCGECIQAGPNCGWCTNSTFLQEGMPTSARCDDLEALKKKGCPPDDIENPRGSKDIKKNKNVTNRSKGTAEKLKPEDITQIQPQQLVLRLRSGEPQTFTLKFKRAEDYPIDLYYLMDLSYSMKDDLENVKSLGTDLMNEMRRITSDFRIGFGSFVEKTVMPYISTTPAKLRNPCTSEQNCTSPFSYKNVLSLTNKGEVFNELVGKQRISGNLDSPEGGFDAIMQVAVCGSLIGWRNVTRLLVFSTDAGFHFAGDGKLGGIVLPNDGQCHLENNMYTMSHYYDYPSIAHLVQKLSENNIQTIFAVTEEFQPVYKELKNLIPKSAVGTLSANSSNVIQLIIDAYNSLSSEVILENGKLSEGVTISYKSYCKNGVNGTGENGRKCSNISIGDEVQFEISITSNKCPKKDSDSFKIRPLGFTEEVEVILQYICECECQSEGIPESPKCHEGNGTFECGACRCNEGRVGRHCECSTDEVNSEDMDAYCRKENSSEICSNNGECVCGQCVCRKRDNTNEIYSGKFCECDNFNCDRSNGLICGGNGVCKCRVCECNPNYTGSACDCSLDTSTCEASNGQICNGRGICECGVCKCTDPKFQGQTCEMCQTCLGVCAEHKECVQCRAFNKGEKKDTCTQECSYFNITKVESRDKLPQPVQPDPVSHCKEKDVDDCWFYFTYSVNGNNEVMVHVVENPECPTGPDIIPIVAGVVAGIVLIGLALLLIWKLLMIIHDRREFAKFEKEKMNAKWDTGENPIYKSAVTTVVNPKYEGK
# Sequence of Integrin beta-1 (Homo sapiens) + Integrin alpha-4 (Homo sapiens) (P13612 whole entry, looked up): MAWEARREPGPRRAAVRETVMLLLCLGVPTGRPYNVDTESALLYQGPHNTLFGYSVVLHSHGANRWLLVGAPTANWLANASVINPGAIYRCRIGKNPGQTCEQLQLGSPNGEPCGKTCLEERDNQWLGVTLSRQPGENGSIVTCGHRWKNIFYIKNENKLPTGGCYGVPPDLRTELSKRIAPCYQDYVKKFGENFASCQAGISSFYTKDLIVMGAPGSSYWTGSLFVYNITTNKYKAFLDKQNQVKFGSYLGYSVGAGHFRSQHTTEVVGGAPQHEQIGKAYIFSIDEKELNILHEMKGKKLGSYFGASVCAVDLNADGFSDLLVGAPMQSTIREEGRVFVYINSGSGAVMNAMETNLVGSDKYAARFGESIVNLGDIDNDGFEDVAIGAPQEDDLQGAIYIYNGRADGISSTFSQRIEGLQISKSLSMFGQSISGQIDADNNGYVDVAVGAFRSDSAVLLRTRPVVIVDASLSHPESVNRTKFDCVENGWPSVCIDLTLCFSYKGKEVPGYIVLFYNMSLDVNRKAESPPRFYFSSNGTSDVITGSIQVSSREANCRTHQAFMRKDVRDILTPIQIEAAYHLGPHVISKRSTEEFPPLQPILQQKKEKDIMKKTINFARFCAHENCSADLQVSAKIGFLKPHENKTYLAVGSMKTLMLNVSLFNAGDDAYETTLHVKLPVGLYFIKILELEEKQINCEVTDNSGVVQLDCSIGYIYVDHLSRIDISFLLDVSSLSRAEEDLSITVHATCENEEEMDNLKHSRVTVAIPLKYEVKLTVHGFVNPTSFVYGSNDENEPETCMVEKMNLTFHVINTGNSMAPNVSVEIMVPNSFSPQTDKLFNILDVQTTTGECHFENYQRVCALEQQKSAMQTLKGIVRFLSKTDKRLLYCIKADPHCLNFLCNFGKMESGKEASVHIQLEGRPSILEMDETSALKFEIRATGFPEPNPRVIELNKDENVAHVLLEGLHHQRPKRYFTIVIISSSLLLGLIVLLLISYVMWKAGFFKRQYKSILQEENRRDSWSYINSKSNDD
# [8] = superoxide lowering in aged yeast cells, pilot screen, validation compound set (AID 2706;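 active = superoxide response below 65% of plate, a cut near 3 SD across the whole screen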;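 note: yeast exposed to compound for one week at 30 degrees C before staining; 100% = mean of all compound wells on the same plate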); details: S. cerevisiae aging, superoxide DHE fluorescence; at 10 µM; stronger effect = lower value
# [9] = biological target: Beta-adrenergic receptor kinase 1 (Homo sapiens) (UniProt P25098); test: GRK2 binders displacing RNA aptamer, biochemical, validation, human GRK2, bead flow cytometry (AID 488806;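 active = aptamer binding inhibition above 30%, about 3 SD of noise from non-fluorescent compounds; inactive = inhibition at or below 30%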); details: bead-bound GRK2, FAM-aptamer displacement, at 10 µM, stronger effect = higher value
# Sequence of Beta-adrenergic receptor kinase 1 (Homo sapiens) (P25098 whole entry, looked up): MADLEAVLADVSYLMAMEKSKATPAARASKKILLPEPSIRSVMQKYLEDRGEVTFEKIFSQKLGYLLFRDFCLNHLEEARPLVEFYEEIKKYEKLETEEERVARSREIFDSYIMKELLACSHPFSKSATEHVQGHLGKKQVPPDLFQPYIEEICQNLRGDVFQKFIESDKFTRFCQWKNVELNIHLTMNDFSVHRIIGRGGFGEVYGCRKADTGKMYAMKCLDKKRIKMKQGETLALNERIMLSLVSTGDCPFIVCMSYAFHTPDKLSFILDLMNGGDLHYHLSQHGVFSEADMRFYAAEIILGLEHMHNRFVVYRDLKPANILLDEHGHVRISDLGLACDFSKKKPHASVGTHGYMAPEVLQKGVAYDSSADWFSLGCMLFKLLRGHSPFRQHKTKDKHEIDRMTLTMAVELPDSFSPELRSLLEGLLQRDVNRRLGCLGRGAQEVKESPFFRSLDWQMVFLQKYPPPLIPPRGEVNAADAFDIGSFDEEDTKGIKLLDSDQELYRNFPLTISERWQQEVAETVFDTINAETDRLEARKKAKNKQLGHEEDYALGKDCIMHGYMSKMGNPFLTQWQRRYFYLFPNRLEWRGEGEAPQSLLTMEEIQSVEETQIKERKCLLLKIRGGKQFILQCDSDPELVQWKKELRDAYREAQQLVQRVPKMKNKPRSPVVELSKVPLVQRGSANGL
# [10] = biological target: Beta-2 adrenergic receptor (Homo sapiens) (UniProt P07550); test: beta2AR agonists driving receptor internalization, pilot screen, cell-based, FAP fluorogen, flow cytometry, validation set (AID 504459;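 active = percent response above 42, roughly 3 SD of non-fluorescent test compounds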;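 note: agonist-driven loss of surface beta2AR via internalization measured by FAP dye flow cytometry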); details: Am2.2-beta2AR cells, FAP surface receptor flow cytometry; at 10 µM; stronger effect = higher value
# Sequence of Beta-2 adrenergic receptor (Homo sapiens) (P07550 whole entry, looked up): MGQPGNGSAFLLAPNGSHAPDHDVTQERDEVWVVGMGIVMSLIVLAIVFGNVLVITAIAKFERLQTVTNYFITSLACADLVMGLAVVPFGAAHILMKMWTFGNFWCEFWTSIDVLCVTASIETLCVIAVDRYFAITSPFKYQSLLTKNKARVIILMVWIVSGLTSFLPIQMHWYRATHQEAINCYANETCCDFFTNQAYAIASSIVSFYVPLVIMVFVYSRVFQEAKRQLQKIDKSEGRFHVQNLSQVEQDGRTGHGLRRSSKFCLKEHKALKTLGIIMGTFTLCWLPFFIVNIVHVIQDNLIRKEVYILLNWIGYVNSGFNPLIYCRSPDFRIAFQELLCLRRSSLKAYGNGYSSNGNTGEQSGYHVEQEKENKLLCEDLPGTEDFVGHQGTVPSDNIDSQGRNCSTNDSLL
# [11] = biological target: AP-2 complex subunit beta (Homo sapiens) (UniProt P63010); test: inhibitors of arrestin peptide binding to AP2, pilot screen, biochemical, validation set, GST-AP2 beads, flow cytometry (AID 504541;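 active = inhibition above 54%, about 3 SD of non-fluorescent compounds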;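 note: AP2 carries R879A mutation and is captured from E. coli lysate; bead-bound FITC arrestin peptide fluorescence measuring arrestin peptide binding to AP2; 0% = DMSO wells and 100% = excess unlabeled arrestin peptide control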); details: FITC arrestin peptide, at 10 µM, stronger effect = higher value, AP2 beta2 appendage fragment, R879A mutant
# Sequence of AP-2 complex subunit beta (Homo sapiens) (P63010 whole entry, looked up, the tested form may be a part, one chain of several): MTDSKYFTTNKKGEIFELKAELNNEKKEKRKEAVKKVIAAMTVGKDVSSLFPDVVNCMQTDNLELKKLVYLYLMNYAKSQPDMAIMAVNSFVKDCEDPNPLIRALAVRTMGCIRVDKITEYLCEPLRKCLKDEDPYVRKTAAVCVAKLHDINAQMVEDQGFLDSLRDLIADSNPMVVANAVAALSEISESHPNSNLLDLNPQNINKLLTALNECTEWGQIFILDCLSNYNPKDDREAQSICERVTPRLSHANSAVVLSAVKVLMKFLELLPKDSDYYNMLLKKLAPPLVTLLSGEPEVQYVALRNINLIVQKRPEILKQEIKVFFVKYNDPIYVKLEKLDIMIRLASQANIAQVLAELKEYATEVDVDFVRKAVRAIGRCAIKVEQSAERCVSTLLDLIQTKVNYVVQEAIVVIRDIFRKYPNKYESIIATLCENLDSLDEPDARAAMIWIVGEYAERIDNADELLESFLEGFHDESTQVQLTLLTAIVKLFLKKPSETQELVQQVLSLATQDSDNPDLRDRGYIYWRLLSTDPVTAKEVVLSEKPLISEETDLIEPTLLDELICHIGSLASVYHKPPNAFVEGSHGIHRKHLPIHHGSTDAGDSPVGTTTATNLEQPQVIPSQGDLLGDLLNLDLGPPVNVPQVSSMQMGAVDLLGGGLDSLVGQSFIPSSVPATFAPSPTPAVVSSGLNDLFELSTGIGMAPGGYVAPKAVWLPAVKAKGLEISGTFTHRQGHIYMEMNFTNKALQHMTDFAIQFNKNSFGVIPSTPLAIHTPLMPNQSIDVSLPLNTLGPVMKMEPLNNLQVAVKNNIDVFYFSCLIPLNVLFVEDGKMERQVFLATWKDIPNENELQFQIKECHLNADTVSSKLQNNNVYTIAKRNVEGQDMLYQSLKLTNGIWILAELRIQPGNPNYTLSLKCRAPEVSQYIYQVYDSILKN
# [12] = yeast V-ATPase proton transport modulators, S. cerevisiae, pHLuorin, HTS validation (AID 504600; in the data active = response above about 15%;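 note: plate controls were DMSO for no effect and reference compound for full effect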); details: S. cerevisiae pHLuorin cytosolic pH, at 10 µM, stronger effect = higher value
# [13] = tested on: anti-desmoglein-3 scFv antibody binding to human DSG3; test: inhibitors of anti-DSG3 scFv binding to DSG3, pilot screen, biochemical, validation compound set, bead-based, flow cytometry (AID 588368;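 active = binding below the plate cutoff, the plate median minus 3 SD, with a reading above zero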;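 note: signal is the median channel fluorescence of bead-bound GFP antibody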); details: Protein G beads, DSG3-Fc, scFv-GFP binding, at 10 µM, stronger effect = lower value
# [14] = inhibitors of fungal efflux pumps CDR1, CDR2, MDR1, pilot screen, validation compound set, multiplex, phenotypic (AID 588506;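 active = efflux inhibition above 0.42, the validation set average plus 4 SD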;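 note: Nile Red retained in cells so higher fluorescence means more efflux inhibition; 0 = negative control wells and 1 = enniatin B 25 µM full block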); details: S. cerevisiae pump-expressing triplex, Nile Red efflux flow cytometry; at 10 µM; stronger effect = higher value; the pumps come from Candida albicans
# [15] = biological target: ATP-binding cassette sub-family B member 6 (Homo sapiens) (UniProt Q9NP58); test: ABCB6 transporter inhibitors, pilot screen, K562-ABCB6 cells, flow cytometry, validation set (AID 588550;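 active = inhibition above the screen-wide mean plus 3 SD, about 51%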;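 note: 0% = DMSO wells and 100% = benzethonium chloride 70 µM positive control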); details: K562-ABCB6 porphyrin accumulation, 1 h, at 10 µM, stronger effect = higher value
# Sequence of ATP-binding cassette sub-family B member 6 (Homo sapiens) (Q9NP58 whole entry, looked up): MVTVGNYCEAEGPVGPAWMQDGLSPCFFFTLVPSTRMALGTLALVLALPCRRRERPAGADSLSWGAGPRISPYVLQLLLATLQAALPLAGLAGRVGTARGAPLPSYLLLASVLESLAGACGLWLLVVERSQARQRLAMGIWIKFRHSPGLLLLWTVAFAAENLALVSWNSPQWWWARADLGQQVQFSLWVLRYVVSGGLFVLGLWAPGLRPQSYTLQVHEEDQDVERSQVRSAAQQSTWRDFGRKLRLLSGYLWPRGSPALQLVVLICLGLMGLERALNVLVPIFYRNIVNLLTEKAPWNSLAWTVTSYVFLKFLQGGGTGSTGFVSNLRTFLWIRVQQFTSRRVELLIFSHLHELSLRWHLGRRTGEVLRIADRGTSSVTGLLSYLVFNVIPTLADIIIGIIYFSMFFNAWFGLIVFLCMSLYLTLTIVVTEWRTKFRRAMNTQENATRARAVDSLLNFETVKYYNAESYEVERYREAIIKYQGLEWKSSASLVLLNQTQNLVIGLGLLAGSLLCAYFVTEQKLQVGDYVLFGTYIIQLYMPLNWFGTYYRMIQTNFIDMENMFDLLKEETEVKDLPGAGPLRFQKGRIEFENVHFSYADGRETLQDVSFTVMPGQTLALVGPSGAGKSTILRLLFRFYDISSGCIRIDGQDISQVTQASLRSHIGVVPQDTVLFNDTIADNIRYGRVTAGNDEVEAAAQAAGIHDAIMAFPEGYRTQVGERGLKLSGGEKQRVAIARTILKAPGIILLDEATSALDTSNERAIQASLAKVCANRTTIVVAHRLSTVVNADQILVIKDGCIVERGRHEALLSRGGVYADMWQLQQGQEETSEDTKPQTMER
# [16] = promoters of myeloid differentiation in arrested cells, primary screen, cell-based, GFP/MAC1 double positive, flow cytometry, validation set (AID 588685); details: ER-HoxA9 marrow cells, stronger effect = higher value, normalized: vehicle 0, fulvestrant 100;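 note: compound exposure lasts four days before antibody staining and flow analysis; 0% = DMSO wells and 100% = 5 µM fulvestrant positive control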
Compound,percent of DMSO control GFP [1],GFP response vs DMSO [2],percent response of DMSO control [3],GFP response vs DMSO [4],"GFP response, % of DMSO [5]",double positive events [6] [%],vesicle binding response [6],inhibition [7],superoxide response (% of plate) [8],aptamer binding inhibition [9],response [10],inhibition [11],response [12],binding (% of control) [13],efflux inhibition (fraction of control) [14],inhibition [15],differentiation response [16]
O=C1OC(Nc2ccc3c(c2)OCO3)c2ccccc21 (stereo not drawn),99.4% (inactive),105% (inactive),93.1% (inactive),114% (inactive),97.3% (inactive),63.1,185% (inactive),-22.2% (inactive),99.6% (inactive),3% (inactive),10.6% (inactive),-3.85% (inactive),0.82% (inactive),100% (inactive),0.02 (inactive),-1% (inactive),21.8% (inactive)
Cc1ccc(C(=O)COC(=O)c2cccc(N3C(=O)c4c(C)nc5ccccc5c4C3=O)c2)cc1C,99.5% (inactive),102% (inactive),97% (inactive),110% (inactive),113% (inactive),61.9,170% (inactive),-8.78% (inactive),107% (inactive),1% (inactive),-22.6% (inactive),-6.3% (inactive),-3.74% (inactive),98.8% (inactive),0.25 (inactive),2% (inactive),-13.9% (inactive)
Cc1ccc(-n2cc(CNCCN3CCOC3=O)c(-c3ccc(F)cc3)n2)cc1,103% (inactive),107% (inactive),108% (inactive),85% (inactive),96.5% (inactive),59.3,129% (inactive),9.63% (inactive),109% (inactive),2% (inactive),-24.7% (inactive),-0.44% (inactive),-4.84% (inactive),104% (inactive),-0.36 (inactive),4% (inactive),-1.65% (inactive)
O=C(Nc1ncc2c(n1)CC(c1ccco1)CC2=O)c1ccco1 (stereo not drawn),93.9% (inactive),113% (inactive),95.8% (inactive),132% (inactive),95.7% (inactive),55,187% (inactive),-11.3% (inactive),102% (inactive),6% (inactive),-16% (inactive),1.11% (inactive),-0.72% (inactive),99.1% (inactive),0.01 (inactive),1% (inactive),-18.4% (inactive)
CC1(C)C(=O)OC(/C=C\c2ccccc2)C(C)(C)C1=O (stereo not drawn),98.4% (inactive),101% (inactive),95.7% (inactive),112% (inactive),107% (inactive),64.8,160% (inactive),1.44% (inactive),80.2% (inactive),6% (inactive),-19.9% (inactive),6.83% (inactive),-6.88% (inactive),97.3% (inactive),-0.09 (inactive),3% (inactive),4.86% (inactive)
CCOC(=O)C1=C(C)NC(C)=C(C(=O)OC)C1c1cccc([N+](=O)[O-])c1 (stereo not drawn),91.3% (inactive),124% (inactive),95.2% (inactive),85.3% (inactive),91.5% (inactive),63.3,200% (inactive),8.4% (inactive),104% (inactive),2% (inactive),-11.6% (inactive),41.2% (inactive),-3.09% (inactive),95.6% (inactive),0.12 (inactive),18% (inactive),-1.64% (inactive)
O=C1CCc2cc(OCCCCc3nnnn3C3CCCCC3)ccc2N1,92.4% (inactive),136% (inactive),101% (inactive),85.3% (inactive),92.2% (inactive),67,194% (inactive),-5.18% (inactive),102% (inactive),6% (inactive),-6.49% (inactive),-4.26% (inactive),-1.32% (inactive),96.9% (inactive),-0.09 (inactive),11% (inactive),8.19% (inactive)
Nc1cc(-c2ccncc2)c[nH]c1=O,103% (inactive),103% (inactive),112% (inactive),102% (inactive),105% (inactive),63.1,184% (inactive),-11.8% (inactive),82.5% (inactive),-6% (inactive),8.85% (inactive),-8.58% (inactive),-0.06% (inactive),105% (inactive),0.015 (inactive),-6% (inactive),-4.57% (inactive)
C1CCC(C(CC2CCCCN2)C2CCCCC2)CC1 (stereo not drawn),97.9% (inactive),107% (inactive),101% (inactive),130% (inactive),116% (inactive),62,170% (inactive),-17.3% (inactive),119% (inactive),-11% (inactive),26.4% (inactive),-6.24% (inactive),2.51% (inactive),109% (inactive),0.12 (inactive),-5% (inactive),-5.97% (inactive)
